# Results reported in PubChem BioAssay (NCI).
# Compounds without any hit were thinned out: in the full panel of roughly 83,000, 20% have a hit.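 Step 1: grow cells in 96-well plates. Step 2: add test compound at a single concentration. Step 3: incubate 48 h. Step 4: record percent growth.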 A number with no mark means an inactive call. Active and inactive are the calls of the source. How the source made its calls: active means growth percent below 10; inactive means the rest.
# Test system: HOP-62 NSCLC
# Test: NCI-60 one-dose screen, 48 h (100 = growth as untreated, 0 = no growth, -100 = all killed)
# Conditions: 10 µM
row,Structure (SMILES),growth
1,NC(=S)N/N=C/c1ccc(N)cc1,97%
2,CCOC(=O)CSc1c([N+](=O)[O-])ncn1C,98.6%
3,Nc1ncnc2c1nc(N)n2C1OC(CO)C(O)C1O (stereo unspecified),-52.9% (active)
4,C=CCOC(=O)C(=O)OCC=C,92.7%
5,O=[N+]([O-])c1cccc2nsnc12,99.5%
6,CCC(C)(O)c1ccc(C)cc1 (stereo unspecified),98.1%
7,O=C1C=CC(=O)N1c1ccc(I)cc1Cl,90.7%
8,CC12CC3CC1C(C(=O)O2)C3C(=O)O (stereo unspecified),98.9%
9,CCc1nc(N)nc(N)c1-c1ccc(Cl)cc1,64.2%
10,Cc1cc(OCCO)cc(C)c1Cl,111%
11,Cc1nc2ccccc2c2nnc(SCC(=O)N(Cc3ccccc3)c3ccccc3)n12,95.7%
12,COc1cccc(/C=N/NC(=S)NC2CC3CCC2C3)c1O (stereo unspecified),39.6%
13,O=C(O)/C=C/c1ccc2c(c1)CCC2,94.6%
14,C[N+](C)=c1ccc2nc3c(cc(Nc4ccccc4)c4ccccc43)oc-2c1,67.6%
15,Cc1ccccc1N=C(c1ccccc1)C1C(=O)c2ccccc2C1=O,98.8%
16,O=c1[nH]nc(SC2CCCCC2)c(=O)[nH]1,93.7%
17,C=CCc1cc(C(C)=O)cc(OC)c1O,122%
18,CC(=O)OC(C(=O)O)c1ccccc1 (stereo unspecified),112%
19,Cc1cc(Cc2cc(C)c(N)cc2N)c(N)cc1N,88.1%
20,Cc1ccc(C(=O)NC2c3ccccc3Oc3ccccc32)cc1,32.2%
21,CC(=O)NC(N)=S,110%
